Assay outcomes deposited in PubChem by several laboratories.
Most compounds without a hit are left out; they make up all but 4% or so of the library.
GDH-TPI counter: GDH-TPI coupled enzyme inhibition counter-screen; AID 588335; GDH-TPI coupled enzyme counterscreen, NADH absorbance; inhibition, % at 4.8 µM; 360,000 tested, 1.2% active; in the data active means inhibition above about 30%;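 further: 0% = DMSO wells and 100% = wells lacking the enzyme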
Mtb bLac sens: beta-lactam sensitization of Mtb H37Rv. M. tuberculosis H37Rv growth with meropenem, percent inhibition. inhibition, % at 25 µM. 330,000 tested, 0.27% active; call rule not given here;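 further: growth measured after seven days incubation then overnight dye step; 0% = bacteria only wells and 100% = bacteria with antibiotic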
Rv3671c protease: Rv3671c (M. tuberculosis) protease inhibition. P9WHR9. AID 2606. 320,000 tested, 0.048% active. inhibition, % at 5.96 µM; in the data active means inhibition above about 38%;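 further: extracellular domain of Rv3671c used as enzyme; 0% = enzyme with DMSO and 100% = no enzyme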
RecA intein inh: Mtb RecA intein splicing inhibition | P9WHJ3 | cell-free RecA intein splicing, fluorescence | inhibition, % (concentration not given with the values) | 290,000 tested, 0.75% active; in the data active means inhibition above about 30%; inconclusive means no clear call, values can overlap the other calls;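 further: 0% = vehicle wells and 100% = reference inhibitor control wells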
Mtb UGM inh: blocks M. tuberculosis UGM enzyme | 320,000 tested, 0.06% active | P9WIQ1 | purified UGM, fluorescence polarization probe displacement | AID 504406 | inhibition, % at 10 µM; in the data active means inhibition above about 10%, passing the limit was not always enough; inconclusive means no clear call, values can overlap the other calls
Mtb FBA inh: inhibitors of M. tuberculosis fructose-bisphosphate aldolase. 360,000 tested, 2.3% active. purified M. tuberculosis FBA, fluorescence read-out. P9WQA3. inhibition, % at 1 µM; in the data active means inhibition above about 27%;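 further: 0% = vehicle and 100% = reference inhibitor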
Target sequence (P9WQA3 whole entry, looked up): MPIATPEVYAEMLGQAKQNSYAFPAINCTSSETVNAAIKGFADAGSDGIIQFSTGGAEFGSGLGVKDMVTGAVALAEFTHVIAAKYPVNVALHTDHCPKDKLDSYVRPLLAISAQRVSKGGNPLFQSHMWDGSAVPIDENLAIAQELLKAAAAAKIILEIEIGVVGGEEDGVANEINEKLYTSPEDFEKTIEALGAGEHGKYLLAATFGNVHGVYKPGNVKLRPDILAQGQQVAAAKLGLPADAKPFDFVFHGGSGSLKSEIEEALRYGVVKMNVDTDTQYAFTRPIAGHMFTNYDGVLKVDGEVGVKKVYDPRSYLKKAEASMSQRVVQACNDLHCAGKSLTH
* marks the source's active call; other numbers are inactive results; i = inactive; ? = inconclusive; . = no result given; + = active, no number.

SMILES	GDH-TPI counter	Mtb bLac sens	Rv3671c protease	RecA intein inh	Mtb UGM inh	Mtb FBA inh
Cc1ccccc1N(CC(=O)N/N=C/c1ccc(N(C)C)cc1)C(=O)c1ccccc1	40.3*	-3.8	-11.8	-0.1	0.8	9.7
COc1cccc(/C=N/NC(=O)CC2C(=O)NN=C2C)c1OC (stereo unspecified)	11.8	-10.2	-3.7	0.6	3.0	11.9
CC(=O)Nc1ccc(S(=O)(=O)Nc2cc(C)cn(Cc3ccccc3)c2=O)cc1	8.3	-11.0	-7.3	0.3	-2.0	69.6*
Cc1oc2c(CN3CCC(C)CC3)c(O)ccc2c(=O)c1-c1ccccc1	15.4	-10.3	1.9	-1.7	3.5	180.9*
O=C(CSc1nc(C(F)(F)F)cc(=O)[nH]1)N1CCCCCC1	3.5	-0.9	4.1	-0.4	0.1	0.3
COC(=O)c1ccc(/C=N/NC(=S)NC(C)C)cc1	48.0*	-4.3	8.7	0.0	2.0	-3.1
CS(=O)(=O)c1ccc2nc(NC(=O)c3cc4ccccc4o3)sc2c1	47.1*	-1.8	8.8	-3.2	0.9	4.5
Cc1ccc2c(c1)N(Cc1cccc(C#N)c1)C=NS2(=O)=O	1.0	-10.0	-0.9	0.0	0.1	3.0
CCc1ccccc1NC(=O)C1CCCN(S(=O)(=O)c2ccc3c(c2)CC(C)N3C(C)=O)C1 (stereo unspecified)	8.1	-9.8	5.3	2.3	-0.7	4.1
Cc1cc(NCCCN(C)C)n2c(nc3ccccc32)c1C#N	5.1	-5.9	1.2	-149.6	-1.5	+
Cc1cccc(NC(=O)CSc2nnc3ccc(-c4ccccn4)nn23)c1	-0.7	-15.8	2.4	-4.1	-0.6	0.5
O=P(c1ccccc1)(c1ccccc1)c1nc(-c2ccccc2)oc1NCc1ccccc1	1.2	-3.5	5.6	0.1	-1.4	4.4
COc1ccccc1CNC(=O)C1(C)CCN1Cc1ccc2ccccc2c1 (stereo unspecified)	10.6	.	.	.	.	-1.8
COc1cccc(NC(=O)c2oc3ccccc3c2NC(=O)c2ccc3c(c2)OCO3)c1	35.7*	-21.8	-139.6	1.8	1.7	1.6
CCn1nc(-c2ccccc2)nc2c(=O)n(C)c(=O)nc1-2	3.8	98.5	-176.7	94.5*	7.0	-14.0
COc1ccc(C2=NS(=O)(=O)N(C)C(C(=O)N3CCC(C)CC3)=C2)cc1	31.1*	5.3	6.9	-5.9	-0.9	0.1
CCc1ccc(/C=C2\CN(CC)Cc3c2nc2ccccc2c3C(=O)O)cc1	43.6*	6.9	-5.0	2.5	-1.1	2.4
C[C@H]1CN([C@@H](C)CO)C(=O)Cc2cc(NC(=O)Cn3cnnn3)ccc2O[C@H]1CN(C)Cc1ccncc1	-9.1	2.3	1.6	.	-0.7	-0.1
Cc1cc2oc(=O)c3c(c2cc1OC(=O)c1ccco1)CCCC3	13.7	0.4	7.0	-2.4	-5.6	4.1
COc1cccc(/C=C/C(=O)c2ccc(NS(=O)(=O)c3ccc(C)cc3)cc2)c1	23.3	8.9	-160.3	33.9*	1.8	-6.2
CCc1nc2ccc(C(=O)N3CCN(C(=O)c4ccco4)CC3)cn2c1N(C)Cc1nccn1C	-3.9	.	.	.	.	-5.2
O=C(NCc1ccccc1)C(c1ccccn1)N(C(=O)c1csnn1)c1ccccc1F (stereo unspecified)	-8.1	-0.8	1.8	1.0	0.0	0.7
O=C(NCCc1ccccc1)C1CCC(=O)N(CCCN2CCCC2=O)C1 (stereo unspecified)	-0.8	-3.7	1.8	0.8	1.8	-0.9
Cc1ccc(C)c(-n2ccnc2SCC(=O)c2c(N)n(C3CC3)c(=O)[nH]c2=O)c1	3.5	-3.6	-3.5	.	-0.2	5.6
O=c1[nH]c2cc3c(cc2cc1CN(CCO)S(=O)(=O)c1ccccc1)OCCO3	37.0*	-4.6	-11.9	-2.2	1.2	26.4
SMILES	GDH-TPI counter	Mtb bLac sens	Rv3671c protease	RecA intein inh	Mtb UGM inh	Mtb FBA inh
Cc1cccn2c(=O)c3cc(C(=O)NCC4CCCO4)c(=N)n(C4CCCC4)c3nc12 (stereo unspecified)	10.9	3.3	4.0	i	1.3	+
COc1ccc(-c2nc3ccc(Br)cn3c2CC(C)(C)C)cc1OC	.	.	.	.	.	-0.5
CCc1ccc(N2CC(C(=O)OCc3nc4ccsc4c(=O)[nH]3)CC2=O)cc1 (stereo unspecified)	11.8	-1.6	14.2	.	-0.4	8.7
COc1ccccc1/C=C/C=N/NC(=O)CCn1cnc2ccccc21	33.0*	-5.5	4.0	1.5	-2.2	0.2
COCCOC(=O)c1c(N)n(Cc2ccc(OC)cc2)c2nc3ccccc3nc12	11.6	22.7	2.8	.	1.6	171.3*
Cn1ccc2c(-c3ccc(C(N)=O)cc3)cc3c(c21)C1CCC3O1 (stereo unspecified)	.	.	.	.	.	6.6
Cc1cnc(C(=O)OCC(=O)Nc2ccc(Br)c(C)c2)cn1	-6.6	-1.0	2.0	.	2.5	-0.4
COc1ccccc1C1C(C(C)=O)=C(O)C(=O)N1c1ccc(O)cc1 (stereo unspecified)	42.0*	8.5	-1.1	-0.6	0.8	-1.2
COc1ccc2c(CC(=O)NCC3CCC(C(=O)O)CC3)cc(=O)oc2c1 (stereo unspecified)	24.8	-2.2	0.1	-0.9	-1.4	132.7*
O=C(NCCO)Nc1ccc2nsnc2c1	11.2	-6.5	4.4	.	0.9	19.1
O=C(CSc1nc2ccccc2o1)N/N=C/c1ccccc1	-4.9	-6.1	-8.1	0.0	1.3	0.3
CC[C@@]1(O)C(=O)OCc2c1cc1n(c2=O)Cc2cc3c(N)cccc3nc2-1	33.5*	-4.6	-0.5	-4.3	1.5	5.2
CCN1CCN(c2ccc(Nc3ccnc4ccccc34)cc2)CC1	14.8	4.6	-4.0	.	2.3	3.5
CCOC(=O)c1cc(C)[nH]c(=O)c1C#N	-3.3	2.8	0.0	-42.0	3.2	161.2*
CC(=O)Nc1ccc(N=Nc2ccccc2)cc1[N+](=O)[O-]	31.0*	.	.	.	.	0.2
CNc1nnc(-c2ccc(OC)cc2)s1	1.3	7.1	0.9	11.0	-0.4	2.8
O=[N+]([O-])c1ccc(-c2ccc(/C=N/Nc3nc(NCc4ccccc4)nc(N4CCOCC4)n3)o2)cc1	12.4	94.4	5.5	-15.4	-8.3	-9.0
COc1ccc([C@H]2CC(=O)C=C(c3c(OC)cccc3OC)C2)cc1	10.1	12.4	8.1	.	-2.8	2.4
CCC(CC)=NNc1ccc(S(N)(=O)=O)cc1[N+](=O)[O-]	7.4	-0.8	0.5	2.0	0.1	-10.4
CCc1cccc(NC(=O)CNC(=O)N2CC(=O)Nc3ccccc32)c1	5.2	3.5	6.5	0.9	1.3	-0.4
N=c1c(C(=O)NC2CCCC2)cc2c(=O)n3ccccc3nc2n1Cc1ccccc1	0.4	-2.9	-3.7	-463.1	0.4	146.0*
CCNC(=O)c1cc2c(=O)n3cccc(C)c3nc2n(CCc2ccccc2)c1=N	9.3	0.7	-2.3	i	8.0	+
COc1ccc(Cn2c(N)c(C#N)c3nc4ccccc4nc32)cc1	7.9	100.0	-18.3	-219.1	1.5	179.5*
CC1(C)Cc2c(sc(/N=C/N3CCCCC3)c2C#N)C(C)(C)N1	31.1*	4.0	7.4	-3.1	-0.3	-5.6
CC(/C=C/c1ccccc1)=N\NC(=O)c1ccncc1	17.7	99.0	3.5	1.2	-2.3	-1.4
CC1=NN(c2nc(-c3ccc(Cl)cc3)cs2)C(=O)C1	-1.8	-1.8	-5.1	25.8	0.9	4.6
S=C1SCN(Cc2ccccc2)CN1Cc1ccco1	6.2	.	.	.	.	3.2
